In PubChem BioAssay AID720509 (The Scripps Research Institute Molecular Screening Center, 2013):
The whole screen tested about 370,000 compounds, of which about 760 (0.21%) were called active.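 How the source made its calls: active means inhibition above a per-campaign cutoff: mean of compounds within control limits plus 3 SD (cut at about 15% in these data); inactive means the rest.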 Only a selection was taken, and actives are over-represented in it overall.

target: Fibrinogen beta chain (Homo sapiens) (UniProt P02675); assay: inhibitors of Tn6 peptide binding to fibrin DD(E), primary screen, biochemical, fluorescence polarization, human fibrin, Tn6 probe (AID 720509); settings: Fibrin DD(E) TRITC-Tn6 fluorescence polarization displacement; at 8.3 µM; stronger effect = higher value;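 further: 0% = median of all compound wells on the plate and 100% = blocking peptide control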
Sequence (P02675 whole entry, looked up): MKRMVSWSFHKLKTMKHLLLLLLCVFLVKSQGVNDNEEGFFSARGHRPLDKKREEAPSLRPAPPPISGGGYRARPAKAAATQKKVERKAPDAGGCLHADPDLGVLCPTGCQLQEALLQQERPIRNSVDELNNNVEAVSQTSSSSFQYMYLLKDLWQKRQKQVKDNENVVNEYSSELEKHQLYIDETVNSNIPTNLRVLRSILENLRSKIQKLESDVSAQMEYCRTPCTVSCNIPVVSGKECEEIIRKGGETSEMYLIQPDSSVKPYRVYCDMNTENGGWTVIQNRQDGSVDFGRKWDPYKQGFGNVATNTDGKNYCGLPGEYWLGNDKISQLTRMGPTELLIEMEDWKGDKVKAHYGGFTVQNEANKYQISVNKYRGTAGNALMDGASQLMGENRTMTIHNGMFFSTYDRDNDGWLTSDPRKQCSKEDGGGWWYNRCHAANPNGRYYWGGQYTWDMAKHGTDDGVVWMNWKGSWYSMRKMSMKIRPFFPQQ

inhibition, active:
O=C(CCl)NNc1cccc(Cl)n1 30.8%
Cc1nnsc1S(=O)(=O)Cc1ccccc1Cl 16.3%
CN(C)CCCn1c(N)c(C#N)c2nc(C#N)c(C#N)nc21 15.8%
O=c1[nH]n(-c2ccc([N+](=O)[O-])cc2)c(=O)c2ccccc12 27.3%
Cc1ccc(-c2nn(-c3ccccc3)cc2/C=C/C(=O)Nc2cccc(S(N)(=O)=O)c2)cc1 52%
CCc1cc(-c2nnc(SCC(=O)NC3CC3)n2C)cs1 18.6%
Cc1oc2nc(SCC(=O)Nc3ccc(S(N)(=O)=O)cc3)nc(NC(=O)c3ccccc3)c2c1C 24.4%
Oc1ccc(N=Cc2sc3ccccc3c2Cl)cc1 36.1%
Cc1cc2nc3c(=O)[nH]c(=O)nc-3n(C[C@H](O)[C@H](O)[C@H](O)CO)c2cc1C 16.3%
O=c1cc(Cn2nnc(-c3ccc(Cl)cc3)n2)nc2sccn12 16.1%

inhibition, inactive:
Cc1c(C(=O)NCCCc2ccccc2)cccc1[N+](=O)[O-] 7.53%
CC(=O)N1CCCN(C2=Nc3ccccc3Sc3ccccc32)CC1 -3.1%
C=C1CCC(N(O)c2cc(C)on2)C(=C)CCC2C1CC2(C)C (configuration not stated) -5.24%
CC(=O)Nc1ccc(OCCC[n+]2cccc(C(=O)[O-])c2)cc1 -1.3%
CCOc1ccc(C(=O)Nc2cccc(-c3ccc4nncn4n3)c2)cc1 12.2%
CC(=O)n1cc([C@@H]2C=C(C(=O)N3CCN(Cc4ccc5c(c4)OCO5)CC3)O[C@H](OCc3ccc(CO)cc3)C2)c2ccccc21 3.52%
COC(=O)C(=Nc1ccccc1)/C(C(=O)C(=O)N(C)c1ccccc1)=C(\O)c1ccc(Cl)cc1 -4.47%
O=C(NC1CCCCC1)c1ccc(CNc2c(N3CCOCC3)c(=O)c2=O)cc1 -6.33%
CC(C)N(c1ccccc1)c1ncnc(NCCC(=O)O)c1[N+](=O)[O-] 0.23%
CCOC(=O)N1CCN(Cc2nc3cc(NC(=O)CC)ccc3n2CC)CC1 -8.37%
COc1ccc([C@H]2OC(=O)C[C@H]2C(=O)N2CCN(c3ccccc3F)CC2)cc1OC -0.84%
O=C(CC(NC(=O)c1ccccc1)c1ccccc1)Nc1ccc(F)c(F)c1 (configuration not stated) 6.57%
CCn1ccnc1CN(C)C(=O)c1ccc2nc(Cc3ccc(OC)cc3)oc2c1 -4.19%
CCOC(=O)N1CCC(NC(=O)C(NS(=O)(=O)c2ccc3c(c2)CCN3C(=O)CC)C(C)C)CC1 (configuration not stated) 0.83%
CCN(CC)P(=O)(C(NC(=O)OC)C(F)(F)C(F)(F)C(F)(F)C(F)F)N(CC)CC (configuration not stated) 0.37%
CC(C)Nc1ccc(-n2nc3ccccc3[n+]2[O-])cc1 -1.03%
Cc1oc2nc(SCC(=O)NCc3cccnc3)nc(N)c2c1C 7.93%
COc1cc(C(=S)N2CCOCC2)cc(OC)c1OC(=O)c1cc([N+](=O)[O-])c(C)c([N+](=O)[O-])c1 -2.56%
O=C(COc1ccc(Cl)cc1)NCCSc1ccccc1 -0.51%
CCOC(=O)C1CCCN(Cc2nc(N)nc(Nc3ccc(C)cc3)n2)C1 (configuration not stated) -3.73%
COCCNc1nc2nonc2nc1N(C)Cc1ccc(C)cc1 -1.67%
COc1ccc(-c2c(C)nn3c(N4CCC(C(=O)N5CCCCC5)CC4)cc(C)nc23)cc1OC -3.53%
OCCC1CN(Cc2ccc3nsnc3c2)CCN1C1CCCCC1 (configuration not stated) -12.1%
Cc1ccc(NC(=O)Cn2sc3ccccc3c2=O)cc1 1.72%
O=C(OCCOc1ccccc1Cl)c1cc(S(=O)(=O)N2CCCCC2)ccc1N1CCOCC1 -7.85%
CC(C)(C)c1cc(=O)n2c(nc3ccccc32)[nH]1 -1.54%
Cc1ccccc1OCC(=O)NCC(=O)OCC(=O)c1ccc2ccccc2c1 -2.48%
CCOCCCNC(=O)c1c[nH]c2cc(C)ccc2c1=O -0.35%
COCCn1c(SCC(=O)Nc2ccc3c(c2)CCC3)nc2ccccc2c1=O -3.38%
Cc1noc(C)c1-c1nc(CSc2ccc(Cl)cc2)no1 -2.98%
Cc1ccc(C(=O)NC2CCN(C(=O)Nc3ccccc3Cl)CC2)cc1 0.49%
Cc1cc(=O)oc(C)c1C(=O)Nc1cnc2ccccc2c1 -3.11%
O=C(CCN1C(=O)[C@H]2CC=CC[C@H]2C1=O)NCc1nc(-c2ccccc2)no1 1.52%
COc1cc(OC)cc(-c2c(-c3cccs3)c3cc(-c4ccc(OC)cc4F)ccc3n2C)c1 8.62%
COc1ccc(C(CNC(=O)c2ccc(OCc3cscn3)cc2)N2CCCC2)cc1 (configuration not stated) 2.19%
O=C(Cc1c(Cl)cccc1Cl)NC1CC1 6.01%
C[C@@H](C(=O)N1CCNCC1)n1cc(CCC(=O)O)nn1 -0.49%
C/C(N)=C(/C#N)C(=O)COC(=O)CNS(=O)(=O)c1ccc(C)cc1 4.06%
Cc1cc(-c2nnc(SCC(=O)Nc3ccc(S(N)(=O)=O)cc3)n2N)n[nH]1 -3.55%
COc1ccc(C)cc1NC(=S)Nc1ccccc1SC -8.72%
COc1ccccc1N(CCOc1ccccc1)S(=O)(=O)c1ccccc1 5.19%
O=c1c2ccccc2nc2n1C(CSCc1cccc(C(F)(F)F)c1)CS2 (configuration not stated) 2.51%
CC1CN(S(=O)(=O)c2cccc(C(F)(F)F)c2)CN1C(=O)N1CCOCC1 (configuration not stated) -4.35%
CC(C)NC(=O)c1ccccc1S(=O)c1ccccc1C#N (configuration not stated) -6.4%
N=c1n(Cc2ccc(Cl)cc2)c2ccccc2n1CC(O)c1ccco1 (configuration not stated) 0.26%
CC(C)c1cc(NCc2ccccn2)n2c(nc3ccccc32)c1C#N 5.58%
COC(=O)[C@@H]1CCCN1C(=O)c1cc(COc2cccc3cccnc23)on1 7.18%
